Measurements taken from ChEMBL document CHEMBL3988442, “University of Dundee, Small-Polar-MMV Screening Library” (2021).
For part of these data: Entries with a potency or affinity are not part of this list.

Legend:
Set-up in all cases: scale not given: direction of the effect not stated beside the values
[1] = molecular target: Protein translocase subunit SecA (Escherichia coli (strain K12)) (UniProt P10408); assay: Assay to Identify E. coli SecA ATPase Inhibitors; assay type: functional; conditions: 30 µM
Chain of Protein translocase subunit SecA (Escherichia coli (strain K12)) (P10408 whole entry): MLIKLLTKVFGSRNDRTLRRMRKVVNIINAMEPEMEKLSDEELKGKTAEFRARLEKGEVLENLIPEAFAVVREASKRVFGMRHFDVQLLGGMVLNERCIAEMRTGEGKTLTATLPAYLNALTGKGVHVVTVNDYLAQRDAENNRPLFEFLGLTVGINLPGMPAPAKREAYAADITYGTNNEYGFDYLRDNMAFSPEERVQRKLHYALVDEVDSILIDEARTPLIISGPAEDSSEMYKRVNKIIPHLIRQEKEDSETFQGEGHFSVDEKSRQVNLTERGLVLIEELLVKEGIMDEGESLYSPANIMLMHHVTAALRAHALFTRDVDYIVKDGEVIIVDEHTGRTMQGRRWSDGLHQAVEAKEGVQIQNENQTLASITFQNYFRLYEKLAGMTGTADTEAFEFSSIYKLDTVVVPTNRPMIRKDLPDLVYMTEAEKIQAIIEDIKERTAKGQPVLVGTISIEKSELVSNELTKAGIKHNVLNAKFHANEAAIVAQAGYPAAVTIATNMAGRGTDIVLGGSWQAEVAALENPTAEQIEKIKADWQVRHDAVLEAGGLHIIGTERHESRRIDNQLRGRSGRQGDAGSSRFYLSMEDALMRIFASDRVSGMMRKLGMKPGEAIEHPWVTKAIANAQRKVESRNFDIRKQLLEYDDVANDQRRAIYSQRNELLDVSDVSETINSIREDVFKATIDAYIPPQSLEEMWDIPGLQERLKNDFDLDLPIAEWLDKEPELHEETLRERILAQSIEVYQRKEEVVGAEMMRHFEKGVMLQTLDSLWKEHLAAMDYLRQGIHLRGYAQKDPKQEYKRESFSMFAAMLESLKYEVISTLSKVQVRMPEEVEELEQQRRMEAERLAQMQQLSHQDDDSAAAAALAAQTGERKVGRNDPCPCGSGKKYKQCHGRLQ

[2] = molecular target: T1, Ubiquitin-activating enzyme e1, putative (Leishmania donovani (strain BPK282A1)) (UniProt E9BSI1); assay: Leishmania donovani Ubiquitin Activating Enzyme (LdE1); assay type: functional; conditions: 30 µM
T1 sequence (whole entry): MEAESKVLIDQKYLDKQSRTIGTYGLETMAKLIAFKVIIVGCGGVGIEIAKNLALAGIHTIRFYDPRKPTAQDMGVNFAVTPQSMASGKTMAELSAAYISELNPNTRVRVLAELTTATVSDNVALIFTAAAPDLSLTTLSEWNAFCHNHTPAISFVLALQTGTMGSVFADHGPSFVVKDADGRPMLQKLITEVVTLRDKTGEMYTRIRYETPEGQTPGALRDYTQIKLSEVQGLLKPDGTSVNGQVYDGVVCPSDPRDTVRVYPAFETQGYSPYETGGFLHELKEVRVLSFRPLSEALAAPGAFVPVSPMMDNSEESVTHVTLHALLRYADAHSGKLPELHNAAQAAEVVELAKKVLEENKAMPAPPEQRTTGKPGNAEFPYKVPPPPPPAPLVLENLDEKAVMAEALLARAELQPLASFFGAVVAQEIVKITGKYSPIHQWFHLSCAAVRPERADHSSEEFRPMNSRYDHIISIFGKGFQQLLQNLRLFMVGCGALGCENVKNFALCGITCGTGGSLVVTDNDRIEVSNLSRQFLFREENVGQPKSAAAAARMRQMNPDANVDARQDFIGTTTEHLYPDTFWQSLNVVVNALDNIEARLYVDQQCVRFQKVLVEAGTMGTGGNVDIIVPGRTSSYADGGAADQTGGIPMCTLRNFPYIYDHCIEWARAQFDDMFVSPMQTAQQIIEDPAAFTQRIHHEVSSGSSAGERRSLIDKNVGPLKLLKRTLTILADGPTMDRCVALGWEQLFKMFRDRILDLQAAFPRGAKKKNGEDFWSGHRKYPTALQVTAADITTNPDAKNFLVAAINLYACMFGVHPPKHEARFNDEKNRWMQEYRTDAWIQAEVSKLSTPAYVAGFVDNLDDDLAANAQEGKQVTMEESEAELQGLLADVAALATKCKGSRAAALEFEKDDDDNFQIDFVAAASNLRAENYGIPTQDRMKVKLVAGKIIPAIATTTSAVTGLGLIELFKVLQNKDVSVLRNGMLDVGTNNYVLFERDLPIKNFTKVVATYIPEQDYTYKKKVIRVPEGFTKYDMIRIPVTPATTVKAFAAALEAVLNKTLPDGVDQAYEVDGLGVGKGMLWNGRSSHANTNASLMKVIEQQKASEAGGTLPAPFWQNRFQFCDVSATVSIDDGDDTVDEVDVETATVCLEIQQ

[3] = molecular target: AMP-activated protein kinase, AMPK (Homo sapiens) (UniProt P54646+O43741+P54619+Q9UGJ0+Q9Y478+Q13131+Q9UGI9); assay: AMP-dependent Kinase enzyme assay. An in vitro enzyme assay that detects ADP turnover that is directly proportional to AMPK activity. This uses naive AMPK that is activated during the assay with MK-8722; assay type: functional; conditions: 30 µM
[4] = molecular target: Sialic acid-binding Ig-like lectin 9 (Homo sapiens) (UniProt Q9Y336); assay: Hs-Siglec9 ALPHAscreen SOP 20170721; conditions: 10 µM
Chain of Sialic acid-binding Ig-like lectin 9 (Homo sapiens) (Q9Y336 whole entry): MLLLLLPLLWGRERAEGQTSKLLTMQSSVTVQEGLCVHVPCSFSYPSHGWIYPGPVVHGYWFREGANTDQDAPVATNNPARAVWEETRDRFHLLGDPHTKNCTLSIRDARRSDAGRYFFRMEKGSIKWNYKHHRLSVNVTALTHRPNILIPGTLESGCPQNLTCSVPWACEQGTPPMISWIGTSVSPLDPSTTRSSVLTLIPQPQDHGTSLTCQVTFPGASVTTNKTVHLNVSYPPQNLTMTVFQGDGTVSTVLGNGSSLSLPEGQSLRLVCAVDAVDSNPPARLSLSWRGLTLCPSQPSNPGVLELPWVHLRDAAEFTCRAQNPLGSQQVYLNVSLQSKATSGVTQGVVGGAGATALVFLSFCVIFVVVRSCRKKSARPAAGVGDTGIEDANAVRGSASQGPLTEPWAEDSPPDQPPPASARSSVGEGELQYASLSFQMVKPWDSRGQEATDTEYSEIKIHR

[5] = tested on: Trypanosoma cruzi; assay: Trypanosoma cruzi phosphomannomutase and mannose-1-phosphate guanylyltransferase assay; assay type: functional; conditions: 10 µM
[6] = molecular target: T2, Arginase-2, mitochondrial (Homo sapiens) (UniProt P78540); assay: in vitro enzyme assay to detect the production of urea directly proportional to the activity of Arginase II; assay type: functional; conditions: 33.3 µM; further: in the data most compounds retested in dose-response had high values
T2 sequence (whole entry): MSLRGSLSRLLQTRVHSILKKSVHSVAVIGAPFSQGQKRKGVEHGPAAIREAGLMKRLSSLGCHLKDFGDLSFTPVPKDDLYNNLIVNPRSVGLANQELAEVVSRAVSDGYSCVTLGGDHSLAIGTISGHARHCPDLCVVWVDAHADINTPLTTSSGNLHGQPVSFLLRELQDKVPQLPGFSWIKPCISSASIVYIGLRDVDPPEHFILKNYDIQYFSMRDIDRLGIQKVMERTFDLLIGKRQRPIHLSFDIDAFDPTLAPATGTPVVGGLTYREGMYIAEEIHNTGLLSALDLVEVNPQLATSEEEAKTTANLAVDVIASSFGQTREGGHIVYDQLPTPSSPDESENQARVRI

[7] = molecular target: T3, Proteasome subunit beta (Trypanosoma cruzi) (UniProt O96673); assay: Trypanosoma cruzi proteasome chymotrypsin-like activity (TcProtChymo) assay.; further: in the data most compounds retested in dose-response had high values; assay type: functional; conditions: 9.37 µM
T3 sequence (whole entry): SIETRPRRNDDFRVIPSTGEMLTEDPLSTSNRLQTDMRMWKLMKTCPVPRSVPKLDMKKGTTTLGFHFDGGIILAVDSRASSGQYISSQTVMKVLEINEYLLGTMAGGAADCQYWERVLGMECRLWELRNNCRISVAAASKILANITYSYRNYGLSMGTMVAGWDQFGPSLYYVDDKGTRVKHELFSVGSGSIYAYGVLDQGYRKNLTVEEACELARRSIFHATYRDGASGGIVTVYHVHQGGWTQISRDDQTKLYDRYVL

[8] = species: Homo sapiens; assay: To identify inhibition of the IFN signalling (Jak-Stat) pathway via expression of an eGFP reporter gene under the control of an IFN-stimulated response element (ISRE) containing MxA promoter.; assay type: functional; conditions: 30 µM
[9] = molecular target: T4, Tyrosyl-tRNA synthetase, putative (Trypanosoma cruzi (strain CL Brener)) (UniProt Q4DSP6); assay: Trypanosoma cruzi tyrosyl tRNA synthetase (TcYRS) _High Tyrosine SOP; assay type: functional; conditions: 30 µM; further: in the data most compounds retested in dose-response had high values
T4 sequence (whole entry): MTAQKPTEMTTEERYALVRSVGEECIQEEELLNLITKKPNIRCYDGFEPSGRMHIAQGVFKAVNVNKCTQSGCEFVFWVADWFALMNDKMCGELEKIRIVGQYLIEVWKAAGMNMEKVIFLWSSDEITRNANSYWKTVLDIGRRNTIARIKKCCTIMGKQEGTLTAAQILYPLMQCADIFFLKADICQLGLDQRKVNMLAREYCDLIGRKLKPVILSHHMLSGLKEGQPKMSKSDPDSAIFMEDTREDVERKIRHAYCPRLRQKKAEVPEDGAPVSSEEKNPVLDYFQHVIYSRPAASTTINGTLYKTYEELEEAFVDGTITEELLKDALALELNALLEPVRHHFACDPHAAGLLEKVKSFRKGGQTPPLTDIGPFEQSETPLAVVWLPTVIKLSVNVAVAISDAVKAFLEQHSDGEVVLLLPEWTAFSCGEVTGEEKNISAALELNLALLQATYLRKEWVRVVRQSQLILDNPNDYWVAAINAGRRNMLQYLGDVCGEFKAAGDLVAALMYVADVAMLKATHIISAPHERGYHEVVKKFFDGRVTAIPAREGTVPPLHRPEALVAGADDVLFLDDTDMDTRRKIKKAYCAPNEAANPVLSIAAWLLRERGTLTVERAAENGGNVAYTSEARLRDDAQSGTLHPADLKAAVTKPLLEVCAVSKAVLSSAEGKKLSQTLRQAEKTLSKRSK

[10] = molecular target: T4, Tyrosyl-tRNA synthetase, putative (Trypanosoma cruzi (strain CL Brener)); assay: Trypanosoma cruzi tyrosyl tRNA synthetase (TcYRS) SOP; assay type: functional; conditions: 30 µM
[11] = molecular target: Chromo domain-containing protein 1 (Saccharomyces cerevisiae (strain ATCC 204508 / S288c) (Baker's yeast)) (UniProt P32657); assay: ScCHD-1 Enzyme Inhibition Assay; assay type: functional; conditions: 30 µM; further: in the data most compounds retested in dose-response had high values
Chain of Chromo domain-containing protein 1 (Saccharomyces cerevisiae (strain ATCC 204508 / S288c) (Baker's yeast)) (P32657 whole entry, the tested form may be a part): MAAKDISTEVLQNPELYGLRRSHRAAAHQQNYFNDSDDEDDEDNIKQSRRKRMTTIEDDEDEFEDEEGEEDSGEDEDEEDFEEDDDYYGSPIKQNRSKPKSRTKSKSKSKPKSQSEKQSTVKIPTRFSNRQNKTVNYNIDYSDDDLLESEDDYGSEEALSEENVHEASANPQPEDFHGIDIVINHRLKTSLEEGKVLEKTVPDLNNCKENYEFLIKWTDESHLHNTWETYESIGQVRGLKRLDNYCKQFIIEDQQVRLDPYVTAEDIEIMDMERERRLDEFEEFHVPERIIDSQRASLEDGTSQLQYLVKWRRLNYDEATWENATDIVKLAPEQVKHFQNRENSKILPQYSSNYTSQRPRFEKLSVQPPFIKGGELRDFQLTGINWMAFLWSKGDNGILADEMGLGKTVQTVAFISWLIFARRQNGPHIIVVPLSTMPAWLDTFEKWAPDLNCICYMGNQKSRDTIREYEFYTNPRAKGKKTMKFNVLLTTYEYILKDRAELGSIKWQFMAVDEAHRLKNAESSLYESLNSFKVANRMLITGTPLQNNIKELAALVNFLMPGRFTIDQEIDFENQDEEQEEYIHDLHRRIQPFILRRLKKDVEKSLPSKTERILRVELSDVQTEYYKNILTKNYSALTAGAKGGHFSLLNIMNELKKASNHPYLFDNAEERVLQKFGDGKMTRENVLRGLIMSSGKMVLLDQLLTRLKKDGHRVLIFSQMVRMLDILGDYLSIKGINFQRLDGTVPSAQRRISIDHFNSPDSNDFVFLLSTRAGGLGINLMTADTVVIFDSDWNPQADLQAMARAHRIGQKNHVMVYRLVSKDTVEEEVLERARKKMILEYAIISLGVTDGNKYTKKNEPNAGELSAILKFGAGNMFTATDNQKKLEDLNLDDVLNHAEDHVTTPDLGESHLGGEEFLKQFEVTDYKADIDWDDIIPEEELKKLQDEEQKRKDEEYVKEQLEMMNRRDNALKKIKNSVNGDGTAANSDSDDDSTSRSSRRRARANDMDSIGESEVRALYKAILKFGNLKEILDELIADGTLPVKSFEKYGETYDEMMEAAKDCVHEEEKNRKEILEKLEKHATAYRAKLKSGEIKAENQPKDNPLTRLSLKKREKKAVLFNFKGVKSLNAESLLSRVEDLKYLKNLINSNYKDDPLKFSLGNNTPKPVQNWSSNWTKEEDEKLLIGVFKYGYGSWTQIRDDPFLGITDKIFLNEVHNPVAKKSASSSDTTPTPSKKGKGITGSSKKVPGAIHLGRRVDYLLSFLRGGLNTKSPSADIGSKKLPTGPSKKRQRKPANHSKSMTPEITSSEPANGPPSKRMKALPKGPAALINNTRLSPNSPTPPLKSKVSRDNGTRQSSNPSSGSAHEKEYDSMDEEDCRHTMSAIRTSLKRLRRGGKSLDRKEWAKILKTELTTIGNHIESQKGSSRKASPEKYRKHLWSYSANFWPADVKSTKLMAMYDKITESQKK

Row | Compound | Percent Effect [1] | Percent Effect [2] | Percent Effect [3] | Percent Effect [4] | Percent Effect [5] | Percent Effect [6] | Percent Effect [7] | Percent Effect [8] | Percent Effect [9] | Percent Effect [10] | Percent Effect [11]
1 | CC(C)N1CCC(Cc2cnc(-c3cccc(C(=O)O)c3)cn2)C1 (centres undefined) | -3.78% | 1.35% | 12.1% | 1.95% | 1.19% | 1.62% | -3.59% | 7.71% | 0% | 9.09% | 5.67%
2 | CCc1nc(CN2CCCC(NCc3ccc(C(N)=O)cc3)C2)no1 (centres undefined) | -4.14% | 2.53% | -1.56% | 9.52% | 2.93% | 1.14% | -0.246% | 12.3% | -0.493% | 1.27% | -2.88%
3 | O=C(NCc1ccoc1)Nc1ccc(CN2CCOC2=O)cc1 | -4.58% | 1.39% | 6.74% | -4.22% | -6.12% | 0% | 15.1% | 24.8% | 0% | -5.13% | -2.04%
4 | O=C(NCc1cn2c(n1)CN(CC1CCOCC1)CC2)C1CCC1 | -8.08% | -2.7% | 4.27% | 1.46% | -2.73% | -1.25% | 12.9% | 5.25% | 2.97% | 1.22% | -0.655%
5 | CC1N(CC2CC2)C(=O)COC12CCN(Cc1nccs1)CC2 (centres undefined) | -2.73% | 11% | -7.81% | 11.6% | 5.56% | -2% | 11.2% | -5.88% | 4.17% | 6.17% | -5.43%
6 | CC(C)(C)c1nc(CN(Cc2cccs2)C2CCS(=O)(=O)C2)no1 (centres undefined) | -1.36% | 21.1% | -5.34% | -2% | 4.76% | 1.44% | 5.67% | 26.2% | 6.4% | 25.9% | -8.43%
7 | CCOc1ccccc1OC1CCN(C(=O)c2nc(=O)[nH][nH]2)CC1 | -5.6% | 18.4% | -5.81% | 1.22% | 10.5% | -3.06% | 13.9% | 18.1% | 6.37% | 19.5% | -9.11%
8 | CN(Cc1ccsc1)C(=O)c1cccc(NS(C)(=O)=O)c1 | -5.08% | 20.8% | -4.59% | 10.4% | 4.12% | -6.41% | 3.72% | 14.4% | 8.74% | 24.4% | -8.96%
9 | O=S1(=O)N=C(SCc2ccc(Cl)cc2)Nc2ccc(F)cc21 | -2.41% | -7.79% | -5.17% | -2.88% | -1.08% | 1.94% | 13.8% | 21.9% | -6.35% | -8.97% | -10.5%
